# gsp ag: qHTS for Agonist of gsp, the Etiologic Mutation Responsible for Fibrous Dysplasia/McCune-Albright Syndrome: qHTS | Potency, µM (top dose mostly 76.9 µM), for the others: at the top dose activation (cAMP increase), actives largely listed as activators | 0.13% of 340,000 active | gsp mutant cells, cAMP HTRF, 30 min; active means well fitted activation curve with a large enough effect; inconclusive means small, poorly fitted or top-dose-only effect, or another doubt; inactive means no such curve, though single readings can be large or run the other way; cell line not stated here;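 further: phosphodiesterase inhibitor Ro 20-1724 added with compounds to block cAMP breakdown; potency means the concentration at half of the fitted maximal effect; nearly all actives have a fitted effect of over 60% in size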
#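 Cells stably selected in G418 were plated at 2000/well, grown 16-24 hr, then given compounds in DMSO with the PDE inhibitor […] (300 uM solution added) for 30 min at 37C; cAMP was read by HTRF.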
# IL2 activator: qHTS of IL-2 Activators | IL-2 activation reporter assay, cell-based qHTS; stimulated with anti-CD3/CD4/CD28 beads; in transgenic mouse T cells | activation, % (series mostly up to about 46 µM) | 0.065% of 360,000 active | AID 652025, 2013; in the data active means activation above about 50%; inconclusive means mostly about 30% to 49%; further: 0% is about no effect
#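 Readout is EGFP and DsRed signal by fluorescent plate cytometry after 18 h at 37 degrees C. Transgenic mouse T cells (750/well) received compound for 60 min before bead stimulation (anti-CD3, anti-CD4, anti-CD28); memory T cells served as non-tolerant control.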
# gsp antag: qHTS for Antagonists of gsp, the Etiologic Mutation Responsible for Fibrous Dysplasia/McCune-Albright Syndrome: qHTS; 0.4% of 340,000 active; gsp-mutant cells, cAMP HTRF, 30 min; Potency, µM (titrated, usually from 76.9 µM), for inactives: at the highest dose activity change, negative = inhibition, most hits filed as inhibitors; calls by dose curve; cell line not stated here;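 further: intracellular cAMP measured with PDE inhibitor Ro 20-1724 present during compound exposure; potency means the concentration at half of the fitted maximal effect; on the % scale 0 is the no-effect control and ±100 the full control effect; nearly all actives have a fitted effect of over 65% in size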
#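 HTRF cAMP read-out (cAMP-d2 plus anti-cAMP antibody-K in lysis buffer, 30 min RT). Before lysis, cells are exposed to compounds with […] for 30 min at 37C in DPBS containing Ca/Mg, BSA and Tween 20.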
# BRCA1 expr up: qHTS Assay to Identify Small Molecule Activators of BRCA1 Expression. 1.1% of 380,000 active. Potency, µM (highest dose often 46.1 µM), for inactives: at the top dose activation, most hits filed as activators. MCF7-BRCA1-FFLuc reporter, luminescence, 48 h; response scale: scaled: vehicle 0%, 10 µM genistein 100%; further: potency means the concentration at half of the fitted maximal effect; nearly all actives have a fitted effect of over 80% in size
#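 Reporter cells (MCF7, BRCA1 promoter-firefly luciferase) received library compounds across a concentration series for 48 h. End-point luminescence was measured and concentration-effect curves derived after normalization.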
# mIDH1 inhibitor: qHTS for Inhibitors of mutant isocitrate dehydrogenase 1 (IDH1): qHTS | Isocitrate dehydrogenase [NADP] cytoplasmic (Homo sapiens), O75874 | IDH1-R132H enzyme, NADPH consumption, diaphorase/resazurin fluorescence | Potency, µM (titrated, usually from 76.6 µM), inactives show top-dose activity change, negative = inhibition, usual class: inhibitors | 0.093% of 390,000 active; further: potency means the concentration at half of the fitted maximal effect; on the % scale 0 is the no-effect control and ±100 the full control effect; nearly all actives have a fitted effect of over 65% in size
# Target sequence (O75874 whole entry R132H, stated change not applied): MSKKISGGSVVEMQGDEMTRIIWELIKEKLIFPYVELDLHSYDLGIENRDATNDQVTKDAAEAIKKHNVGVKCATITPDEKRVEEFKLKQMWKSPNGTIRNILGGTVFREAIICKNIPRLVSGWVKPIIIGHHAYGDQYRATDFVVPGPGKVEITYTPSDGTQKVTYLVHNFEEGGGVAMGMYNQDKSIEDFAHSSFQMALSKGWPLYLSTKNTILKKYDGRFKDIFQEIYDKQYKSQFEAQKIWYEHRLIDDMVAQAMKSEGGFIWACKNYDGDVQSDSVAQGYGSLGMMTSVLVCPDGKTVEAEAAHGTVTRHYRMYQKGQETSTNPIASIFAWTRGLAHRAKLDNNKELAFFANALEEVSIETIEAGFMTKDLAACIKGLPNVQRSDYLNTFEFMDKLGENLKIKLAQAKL
#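 IDH1-R132H (0.5 ug/mL dispensed) in pH 7.5 Tris buffer was preincubated 30 min with compound, then given a substrate mix of 0.016 mM NADPH and 2 mM alpha-KG for 80 min at room temperature; remaining NADPH was read by diaphorase/resazurin fluorescence.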
# IDH1 autofl: qHTS for Inhibitors of mutant isocitrate dehydrogenase 1 (IDH1): Cherrypicks Autofluorescence Interference; 750 tested, under 10 active; shares compounds with mIDH1 inhibitor; AID 623980, 2012; inhibition of signal, % at 51.2 µM; Resorufin detection reagent fluorescence interference, cell-free;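 further: 0% = wells with normal resorufin and full inhibition = wells lacking resorufin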
# WT IDH1 inh: qHTS for Inhibitors of mutant isocitrate dehydrogenase 1 (IDH1): Cherrypicks in WT IDH1; shares compounds with mIDH1 inhibitor; WT IDH1 enzyme, NADPH diaphorase/resazurin fluorescence; Potency, µM (doses to about 115 µM), without a hit: at the highest dose activity change, negative = inhibition, hits mostly inhibitors; 9% of 750 active;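 further: potency means the concentration at half of the fitted maximal effect; 0% = full WT IDH1 enzyme control and full inhibition = no enzyme wells; nearly all actives have a fitted effect of over 55% in size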
# Target sequence (O75874 whole entry, looked up): as the sequence (O75874 whole entry R132H, stated change not applied) above, with H132R counted along it
# IDH1 R132H conf: qHTS for Inhibitors of mutant isocitrate dehydrogenase 1 (IDH1): Confirmation of Cherrypicks | shares compounds with mIDH1 inhibitor | AID 624002, 2012 | 83% of 750 active | Potency, µM (top dose mostly 76.6 µM), for inactives: at the top dose activity change, negative = inhibition, most hits filed as inhibitors | IDH1 R132H enzyme, NADPH diaphorase/resazurin fluorescence; further: potency means the concentration at half of the fitted maximal effect; nearly all actives have a fitted effect of over 50% in size
# * = called active by the depositor; ? = inconclusive; nt = not tested or not shown; [ ] = remark or other dose. Rows were chosen to be rich in hits. Some 1.5% of all compounds tested hit in one or more screens of this group. Unless noted, the call rests on the fitted dose curve; in most records, active means well fitted curve in the direction sought with a large enough effect; inconclusive means small, poorly fitted or top-dose-only effect, or another doubt; inactive means no such curve, though single readings can be large; an effect the other way counts as inactive or inconclusive.
SMILES,gsp ag,IL2 activator,gsp antag,BRCA1 expr up,mIDH1 inhibitor,IDH1 autofl,WT IDH1 inh,IDH1 R132H conf
Cc1ccc2c(c1)N(C(=O)CCC(=O)NCc1cccc(F)c1)CC(C)O2 (configuration not stated),nt,nt,nt,nt,-1%,nt,nt,nt
CCN(CCO)c1ncnc2c1sc1nc(C(C)C)c3c(c12)CC(C)(C)OC3,?,0,19%,-9%,?,-13,7.1µM*,6.3µM*
Fc1cccc(F)c1/C=N/Nc1ccccn1,1%,1,10%,-22%,3%,nt,nt,nt
COc1cc(C2c3cc4c(cc3C3OC(=O)C2C3CO)OCO4)cc(OC)c1OC (configuration not stated),10%,-2,nt,-50%,5%,nt,nt,nt
Cn1c2ccccc2c(=O)c2c(=O)n(C3CCCCC3)c(-c3ccco3)nc21,12%,-3,-3%,-48%,26µM*,-11,24%,22µM*
C[C@H]1CN([C@@H](C)CO)C(=O)CCCn2nncc2CO[C@H]1CN(C)S(=O)(=O)c1ccc(Oc2ccccc2)cc1,-28%,1,nt,-8%,?,2,2%,?
Cc1cc(C)cc(N(C(=O)CNC(=O)c2ccco2)C(C(=O)NC2CCCCC2)c2cccnc2)c1 (configuration not stated),10%[15.4 µM],-2,-2%,7%,?,-2,0%,?
CCOC(=O)[C@]12CCC=C1N(Cc1ccc3c(c1)OCO3)C(=O)[C@H](CC(=O)N1CCSCC1)C2,nt,0,nt,-3%,nt,nt,nt,nt
Cc1ccccc1NCC(=O)c1ccc(Br)cc1,-1%,2,10%,-26%,?,2,103%,45µM*
Cc1nc(SCC(=O)Nc2ccc(OCc3ccccc3)cc2)n[nH]1,-27%,1,-20%,73%,8%,nt,nt,nt
C=CCn1c(SCC(=O)N2CCN(C(=O)c3ccco3)CC2)nc2sc(CC)cc2c1=O,4%,-2,8%,-35%,?,-1,14%,18µM*
COc1ccc(-c2csc(NC(=O)CSc3n[nH]c(N)n3)n2)cc1,12%[15.4 µM],0,-7%,-21%,7%,nt,nt,nt
O=S(=O)(c1ccc(NC(=S)N/N=C/c2ccc(Oc3ccccc3)cc2)cc1)N1CCOCC1,-1%,-4,-8%,11%,?,-1,-5%,-22%
CCCCN1C(=O)c2[nH]nc(-c3ccccc3O)c2C1c1cc(Br)c(O)c(OC)c1 (configuration not stated),nt,nt,nt,nt,28µM*,1,40µM*,8.9µM*
Cc1ccc2nc(-c3ccc(-c4cccc(Cl)c4)cc3)c(NCc3ccccc3)n2c1,nt,-1,7%,20%,1%,nt,nt,nt
CC(C)c1ccc(NC(=O)C(c2ccccc2)N2CC(=O)Nc3ccccc32)cc1 (configuration not stated),19%,-2,-1%,-20%,?,0,-2%,25µM*
CC(C)C[C@@H](CN1CCC[C@@H]1CN1C(=O)C(=O)NC[C@@H]1Cc1ccccc1)N1C[C@H](Cc2ccc(O)cc2)N(CC2CCCCCC2)C(=O)C1=O,nt,0,-19%,-63%,28µM*,-6,0%,11µM*
O=C(NC1CCCCC1)N(Cc1ccc(F)cc1)Cc1nc2ccccc2c(=O)[nH]1,6%,-2,10%,0%,?,0,10%,28µM*
CCCOc1ccc(/C=N/Nc2ccccn2)cc1OC,-18%[15.4 µM],5,4%,68%,3%,nt,nt,nt
COC(=O)[C@@]12CCCCN1[C@H](c1ccc(-c3ccc(F)cc3)c(OC)c1)[C@@H]1C(=O)N(C)C(=O)[C@@H]12,nt,0,-21%,-54%,40µM*,-3,3%,6.3µM*
CCOc1ccc2c(c1)C(NC(C)=O)C(=O)N2CCN1CCOCC1 (configuration not stated),-59%,0,-1%,-10%,29µM*,3,79µM*,25µM*
CCOc1cc(/C=N/N=C2/NC(=O)C(CC(=O)O)S2)ccc1OCc1ccc(Cl)cc1Cl (configuration not stated),-3%[15.4 µM],1,0%,-22%,-1%,nt,nt,nt
S=C(NCCc1ccccc1)N1CCC2CC1c1cc(-c3ccc4c(c3)OCO4)ccc12 (configuration not stated),nt,-1,nt,-31%,nt,nt,nt,nt
O=C(CCc1ccccc1)OCC(=O)c1cccc([N+](=O)[O-])c1,3%[15.4 µM],0,8%,-3%,0%,nt,nt,nt
Cc1cccc(C(=O)Nc2sc(C)c(-c3ccccc3)c2C#N)c1,-19%,0,?,?,5%,nt,nt,nt
SMILES,gsp ag,IL2 activator,gsp antag,BRCA1 expr up,mIDH1 inhibitor,IDH1 autofl,WT IDH1 inh,IDH1 R132H conf
CS(=O)(=O)c1ccc(C(=O)OCc2nnc(-c3ccccc3)o2)cc1[N+](=O)[O-],1%[15.4 µM],-4,-4%,5%,?,-4,9%,25µM*
Cc1ccc([C@@H]2C3COCC=C3C(C#N)=C(N)C2(C#N)C#N)o1 (some centres not stated),?,-1,-17%,-4%,?,3,4%,?
Cc1ccc2nc(-c3ccccn3)oc2c1,7%,-2,5%,?,19%,nt,nt,nt
COc1ccc(-c2oc3cc(OC(C)=O)cc(OC(C)=O)c3c(=O)c2OC)cc1,18%,0,?,-53%,?,-3,-4%,28µM*
CCc1ccc(Sc2cc(C(=O)NC(C)CC)c3ccccc3n2)cc1 (configuration not stated),nt,nt,nt,0%,?,-5,-12%,?
Cn1c(=O)oc2cc(S(=O)(=O)N3CCC(C(=O)N4CCN(c5ccc(Cl)cc5)CC4)CC3)ccc21,nt,nt,nt,12%,24%,nt,nt,nt
O=C(NC1CCCCC1)C(c1ccccc1F)N(Cc1ccco1)C(=O)Cn1nnc2ccccc21 (configuration not stated),11%,0,2%,-36%,?,1,9%,11µM*
COc1ccc(-c2cc(-c3nnc(COC(=O)c4ccc(O)cc4)o3)c3ccccc3n2)cc1OC,28%,0,?,-2%,?,1,6%,?
COc1ccc(N(C(=O)/C=C/C(=O)Nc2cc(C)on2)C(C(=O)NC2CCCC2)c2ccccc2C)cc1 (configuration not stated),5%,-1,-18%,-68%,?,-11,6%,35µM*

# Screens deposited in PubChem BioAssay by National Center for Advancing Translational Sciences (NCATS).
